Out of some 2,400 compounds screened, about 950 (40%) were called active.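 Rule for the calls: active = thallium flux ratio, averaged over three wells, more than 5 SD below the buffer control mean; inactive = the rest.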 The sample as a whole holds a higher share of actives than the screen did.
Experiment: nonspecific thallium influx blockers, KCNK3-free cells – cell-based, non-induced KCNK3 line, FluxOR thallium, triplicate, counter-screen for KCNK3 inhibitor project, primary screen (AID 651747);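 note: host cells are CHO cells without KCNK3 induction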;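 for thallium flux ratio (lower = more inhibition): ratio is peak minus trough fluorescence over baseline then normalized to buffer controls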
Conditions: non-induced KCNK3 parental cells, at 10 µM; outcome: FluxOR thallium flux; thallium flux ratio (lower = more inhibition): stronger effect = lower value

Row | Structure (SMILES) | thallium flux ratio (lower = more inhibition)
1 | COc1ccccc1C1=NCc2nnc(CSC)n2-c2ccc(Cl)cc21 | inactive
2 | CCOC(=O)C1SC2(C(F)(F)C(F)F)CC1(O)c1c(c(OC)c3occc3c1OC)O2 (stereo not drawn) | 0.16 (active)
3 | CCCCCCN=C(CC)c1c(O)n(CCCC)c(=O)[nH]c1=O | 0.126 (active)
